hgDAF-12 ag: hgDAF-12 agonism, primary luciferase screen; HEK293 GAL4-hgDAF12 UAS-luciferase reporter, agonist luminescence; normalized to butyrate control; activation, % at 6.8 µM; actives 1.8% (n = 370,000); AID 687014;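 active means activation above a cutoff set at the mean of all screened compounds plus 3 SD, cut at about 10% in these data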;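 further: 0% = DMSO wells and 100% = sodium butyrate wells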
DAX1 inh-1: inhibitors of DAX1 repression of SF-1 activated StAR promoter | HEK293T StAR-luciferase reporter, SF-1/DAX-1 repression relief | inhibition, % at 6.8 µM | actives 1.1% (n = 370,000);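 active means inhibition above the mean over all tested compounds plus 3 SD, cut at about 3.6% in these data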;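 further: 0% = DAX-1 cells with DMSO and 100% = cells lacking DAX-1 with DMSO; higher inhibition means more luminescence from relief of DAX-1 repression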
AHR activator: activators of human aryl hydrocarbon receptor; P35869; AHR-responsive luciferase reporter cells, luminescence; actives 2.5% (n = 320,000); activation, % at 5 µM; in the data active means activation above about 47%;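 further: 0% = vehicle wells and 100% = reference agonist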
Target sequence (P35869 whole entry, looked up): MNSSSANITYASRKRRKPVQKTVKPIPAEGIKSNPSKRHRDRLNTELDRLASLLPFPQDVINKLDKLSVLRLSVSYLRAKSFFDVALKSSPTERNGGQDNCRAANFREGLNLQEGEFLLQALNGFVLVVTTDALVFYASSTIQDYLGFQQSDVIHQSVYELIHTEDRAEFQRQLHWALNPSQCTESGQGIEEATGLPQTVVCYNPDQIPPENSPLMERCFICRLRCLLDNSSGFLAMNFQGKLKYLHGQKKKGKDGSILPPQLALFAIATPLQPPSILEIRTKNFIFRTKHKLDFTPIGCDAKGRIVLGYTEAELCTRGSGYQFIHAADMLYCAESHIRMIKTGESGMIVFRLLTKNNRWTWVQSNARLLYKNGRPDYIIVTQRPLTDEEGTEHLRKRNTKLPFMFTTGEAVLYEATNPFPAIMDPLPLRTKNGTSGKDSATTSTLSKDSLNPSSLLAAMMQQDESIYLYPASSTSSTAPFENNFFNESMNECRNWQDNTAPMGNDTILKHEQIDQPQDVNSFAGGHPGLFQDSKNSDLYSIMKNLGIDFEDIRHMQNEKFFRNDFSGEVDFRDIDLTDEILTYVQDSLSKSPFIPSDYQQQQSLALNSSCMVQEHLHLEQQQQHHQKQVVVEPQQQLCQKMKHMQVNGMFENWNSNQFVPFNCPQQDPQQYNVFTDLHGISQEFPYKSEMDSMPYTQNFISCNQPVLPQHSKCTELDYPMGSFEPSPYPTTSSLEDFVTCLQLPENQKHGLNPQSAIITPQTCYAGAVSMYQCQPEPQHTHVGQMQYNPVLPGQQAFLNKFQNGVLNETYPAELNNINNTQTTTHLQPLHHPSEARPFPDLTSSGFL
DAX1 inh-2: inhibitors of human orphan nuclear receptor DAX1 (NR0B1). actives 0.99% (n = 340,000). HEK293 Gal4-DAX1 luciferase reporter, luminescence. P51843. inhibition, % at 6.75 µM;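 active means inhibition above the mean over all tested compounds plus 3 SD, cut at about 4.2% in these data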;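 further: 0% = DAX1-transfected cells with DMSO and 100% = empty-vector control cells with DMSO; inhibition shows as a rise in luminescence from relieved DAX1 repression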
ssDAF12 agonist: activates DAF-12 receptor from parasite S. stercoralis | activation, % at 6.8 µM | HEK293 ssDAF-12/GRIP1 lit1-tk-luc reporter, luminescence; % of 3 µM dafachronic acid response | actives 1% (n = 370,000) | AID 652126;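 active means activation above the mean over all tested compounds plus 3 SD, cut at about 0.9% in these data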;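 further: 0% = DMSO-only wells and 100% = 3 µM delta7-dafachronic acid wells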
hcDAF-12 act: activates DAF-12 receptor from parasite H. contortus | HEK293 hcDAF-12 lit1-tk-luc reporter, luminescence; 0% DMSO, 100% Δ7-dafachronic acid | activation, % at 6.8 µM | actives 1.4% (n = 370,000) | AID 652067;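 active means activation above the mean of all tested compounds plus 3 SD, cut at about 5.5% in these data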;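 further: 100% = response to 3 µM Δ7-dafachronic acid high control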
hgDAF12 ag: confirmation of H. glycines DAF-12 agonists | shares compounds with hgDAF-12 ag | HEK293 GAL4-hgDAF12 luciferase reporter, agonist mode; percent of butyrate response | activation, % at 6.8 µM | actives 80% (n = 3,300) | AID 743050;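 active means mean activation over triplicate wells above the hit cutoff derived from the earlier primary screen, cut at about 11% in these data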;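 further: 0% = DMSO low control and 100% = 2 mM sodium butyrate high control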
LXR ag 2: LXR-beta agonism as DAF-12 counter-screen | shares compounds with hgDAF-12 ag | HEK293 Gal4-LXR luciferase reporter, 24 h | activation, % at 6.8 µM | 3,300 tested, under 10 active | AID 743051;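 active means mean activation of the triplicate above a set limit carried over from the primary screen, none filed active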
* marks the source's active call; other numbers are inactive results; . = no result shown. Only some compounds are listed: those with a hit (about 5.7% of all), similar ones and a draw of the others.

SMILES | hgDAF-12 ag | DAX1 inh-1 | AHR activator | DAX1 inh-2 | ssDAF12 agonist | hcDAF-12 act | hgDAF12 ag | LXR ag 2
COc1ccccc1C(=O)COC(=O)c1ccc(N(C)C)cc1 | 16* | 3 | 0 | 4.5* | 0 | 5 | 13* | 1
O=c1oc2ccccc2cc1-c1cn2cccnc2n1 | 14* | 4.1* | 16 | 1 | 0 | 4 | 18* | 1
COc1cc(C2=NOC(C(=O)NCc3ccco3)C2)cc(OC)c1OC (stereo not given) | 1 | -2 | 3 | -1 | -1 | -1 | . | .
Cn1cccc([N+](=O)[O-])c1=O | 1 | 1 | . | -1 | -1 | 0 | . | .
CCN1CCN(C(=O)CSCc2nc(-c3ccc(OC)c(OC)c3)oc2C)CC1 | 3 | 0 | 1 | 1 | -1 | 5 | . | .
CN(C(=O)c1cccc(NC(=O)Cc2ccc(NC(=O)C3CCN(C(=O)CCc4ccccc4)CC3)cc2)c1)C1CCC1 | -1 | -1 | . | -1 | -1 | -2 | . | .
Cc1cc(C)nc(-n2nc(C)c(Sc3ccc(F)cc3)c2N)n1 | 13* | 3 | 13 | 0 | 0 | 3 | 15* | 1
Cn1c(-c2ccc(Br)o2)nc2ccccc21 | 15* | 3.7* | 33 | 2 | 1.0* | 5.8* | 15* | 1
Cc1nn(Cc2ccccc2Cl)c(Cl)c1C(=O)NCCc1ccccc1 | 17* | 4.0* | 5 | 3 | 0 | 3 | 15* | 1
COc1ccc(/C=N/N=C(\N)c2nonc2N)cc1OC | 9 | 2 | 3 | 3 | -1 | 0 | . | .
Cc1ccsc1/C=N/NC(=O)c1cccs1 | 15* | 1 | 32 | 3 | -1 | 4 | 10 | 0
CCN(CC)c1ccc(/C=N/NC(=O)c2ccoc2C)cc1 | 17* | 2 | -1 | 1 | 0 | 5 | 19* | 1
COCCCNC(=O)CC1C(=O)N(Cc2ccccc2)C(C)c2nc3ccccc3n21 (stereo not given) | 3 | 0 | 0 | 1 | -1 | 0 | . | .
Oc1ccccc1-c1nnc(COc2ccc(Cl)cc2Cl)o1 | 4 | 2 | 8 | 3 | -1 | 0 | . | .
CCOC(=O)N1CCN(C(=O)c2cc3c(s2)-c2c(C)cccc2OC3)CC1 | -2 | 0 | 9 | 1 | -1 | -1 | . | .
O=C(NCc1ccco1)c1cc(-c2cccs2)on1 | 23* | 1 | 2 | 3 | -1 | 3 | 22* | 0
COc1cc(NC(=O)c2oc3ccccc3c2C)ccc1NC(=O)c1ccco1 | -1 | -2 | 29 | -3 | -2 | -4 | . | .
OC[C@H]1O[C@@H](c2nc(-c3ccccc3Br)no2)[C@H](O)[C@@H](O)[C@H]1O | -3 | 2 | . | . | -1 | -1 | . | .
CCn1c(O)c(C=Nc2ccccc2)sc1=S | 16* | 3 | 5 | . | 0.9* | 3 | 18* | 1
O=C(Nc1cccnc1)c1cc2cc(Br)ccc2o1 | 14* | 2 | 11 | 6.6* | 0 | 5 | 14* | 1
CC[N+](C)(CC)CCOC(=O)C1c2ccccc2Oc2ccccc21 | 0 | 0 | -2 | 1 | 0 | 0 | . | .
COc1ccc(F)cc1C(=O)C1CCCN(C(=O)c2cccc(N(C)C)c2)C1 (stereo not given) | -2 | -1 | 1 | 0 | -1 | 0 | . | .
CCCSc1nn2c(=O)c3ccccc3nc2s1 | 15* | 3 | -3 | 0 | -1 | 4 | 16* | 1
CCn1c2ccccc2c2cc(NC(=O)c3ccccc3-c3ccccc3C(=O)O)ccc21 | -1 | 1 | 1 | 1 | -1 | -1 | . | .
COc1ncnc2c1cnn2-c1ccccc1 | 2 | 0 | -9 | 1 | -1 | -1 | . | .
SMILES | hgDAF-12 ag | DAX1 inh-1 | AHR activator | DAX1 inh-2 | ssDAF12 agonist | hcDAF-12 act | hgDAF12 ag | LXR ag 2
c1ccc(-n2cnc3cc(NCc4ccco4)ccc32)cc1 | 17* | 4.5* | 7 | 0 | -1 | 2 | 9 | 0
COc1cc(NC(=O)c2ccccc2)cc(OC)c1 | 9 | 1 | 46 | -1 | 0 | 4 | . | .
Cc1ccc(C(=O)NN=Cc2ccc3c(c2)OCO3)cc1 | 15* | 1 | . | 1 | 0 | 1 | 12* | 0
CCC1Oc2ccc(C)cc2N(CC(=O)N2CCOCC2)C1=O (stereo not given) | -1 | 0 | 1 | 0 | -1 | -1 | . | .
Cc1ccc(C(=O)N2CCN(c3ccccc3F)CC2)cc1NC1=NC2CS(=O)(=O)CC2S1 (stereo not given) | 0 | 0 | 0 | 1 | -1 | -2 | . | .
COc1ccc(-c2nnc(SCC(=O)O)n2Cc2ccccc2)cc1 | 2 | 0 | 1 | 1 | -1 | -2 | . | .
O=C(CN1CCN(C(=O)c2cc(C3CC3)nn2-c2ccccc2)CC1)Nc1ccc(F)cc1 | 15* | -1 | . | 0 | -1 | -1 | -3 | 0
CC(=NNC(N)=S)c1ccc2cc3c(cc2c1)OCO3 | 25* | 3 | . | 4 | 0 | 4 | 13* | 1
Nn1c(SCC(=O)Nc2nccs2)nnc1-c1cc(-c2ccc(F)cc2)n[nH]1 | 3 | 1 | . | . | -1 | 0 | . | .
CCC(C)NC(=O)Cn1c(COc2ccc(Cl)cc2Cl)nc2ccccc21 (stereo not given) | 16* | 3 | 0 | 0 | 0 | 3 | 17* | 1
O=C(/C=C(\Nc1cccc(F)c1)c1ccccc1)c1ccccc1 | 5 | 2 | . | . | -1 | 0 | . | .
Cc1ccc(C(=O)Nc2ccc3c(c2)CCC3)o1 | 16* | 2 | 3 | 1 | -1 | 3 | 22* | 1
COC(=O)c1ccccc1CC1Cc2cc3c(cc2C1=O)CCC3 (stereo not given) | 14* | 4.3* | . | 3 | 1.9* | 2 | 13* | 1
CCc1ccc(NC(=O)CCn2cccc2)cc1 | 4 | 1 | 6 | -1 | -1 | 0 | . | .
CCN(CC)CCCN=Cc1c(O)n(-c2ccccc2C)c(=O)c2ccccc12 | 0 | 0 | -1 | 1 | -2 | -1 | . | .
Cc1ccccc1/C=N\NC(=O)c1csnn1 | 14* | 2 | 51* | 1 | -1 | 3 | 3 | 0
CC(Sc1nnc(NCc2ccccc2)s1)C(=O)Nc1ccc2c(c1)C(=O)c1ccccc1C2=O (stereo not given) | 15* | 1 | 50* | -1 | -1 | 1 | 9 | 0
CCOc1ccccc1NC1=C(Cl)C(=O)N(c2ccccc2)C1=O | -2 | 0 | 10 | -3 | -2 | 1 | . | .
CCOC(=O)c1c(C)[nH]c(C(=O)CSc2ccccc2)c1C | 18* | 4 | -1 | 0 | 1 | 5.6* | 14* | 1
O=C(C[n+]1ccc(C(=O)NCc2ccccc2)cc1)c1ccc(Cl)cc1 | 0 | 0 | 0 | 1 | -1 | -1 | . | .
Cc1ccc(C(=O)Nc2nnc(-c3ccco3)o2)cc1C | 14* | 0 | 22 | 0 | 1.1* | 3 | 6 | 0
Cc1ccc2[nH]cc(CCNC(=O)CN3C(=O)c4ccccc4C3=O)c2c1 | -2 | 1 | 2 | -1 | -2 | -1 | . | .

Source: PubChem (The Scripps Research Institute Molecular Screening Center)
